Measurements taken from PubChem BioAssay (EPA / NIEHS).
Active and inactive are the calls of the source. Rule for the calls: active = hit-call score of the fitted dose curve at least 0.9, where 1 is the maximum; inactive = score below 0.9.

Test: ATG_DR4_LXR_CIS: Attagene CIS-FACTORIAL HepG2 Assay for human Liver X Receptor (LXR), DR4 submotif (AID 2282929)
Details: HepG2 Attagene DR4 cis-reporter, mRNA transcription; actives raise or lower the signal
Protocol: ATG_CIS is a cell-based, multiplexed-readout assay that uses HepG2, a human liver cell line, with measurements taken at 24 hours after chemical dosing in a 24-well plate.ATG_DR4_LXR_CIS is one of 52 assay component(s) measured or calculated from the ATG_CIS assay. It is designed to make measurements of mRNA induction, a form of inducible reporter, as detected with fluorescence intensity signals by Reverse transcription polymerase chain reaction (RT-PCR) and Capillary electrophoresis technology.Data from the assay component ATG_DR4_LXR_CIS was analyzed into 1 assay endpoint. This assay endpoint, ATG_DR4_LXR_CIS, was analyzed with bidirectional fitting relative to DMSO as the negative control and baseline of activity. Using a type of inducible reporter, measures of mRNA for gain or loss-of-signal activity can be used to understand the reporter gene at the transcription factor-level as they relate to the gene NR1H2 and NR1H3. Furthermore, this assay endpoint can be referred to as a primary readout, because this assay has produced multiple assay endpoints where this one serves a reporter gene function. To generalize the intended target to other relatable targets, this assay endpoint is annotated to the nuclear receptor intended target family, where the subfamily is non-steroidal.
Human liver HepG2 cells are transiently transfected with multiple reporter transcription units (MRTUs) in 6-well plates using FuGene 6 reagent (Roche; 3 ml FuGene/1 mg DNA). The MRTU constructs are regulated by a cis-regulating element (promoter). […] A major difference between the CIS and TRANS system is that in CIS activities of endogenous TFs are measured, whereas the TRANS assay evaluates changes in activities of exogenous, chimeric NR-Gal4 proteins. […] At the end of 24 hour incubation, total RNA was isolated using TriZol reagent (Invitrogen). The isolated RNA is then reverse-transcribed using oligo(dT) primer and Mo-MLV reverse transcriptase (Invitrogen) with DNAse I (Ambion) treatment for 30 min. The one-tenth of the produced cDNA was amplified by PCR using Taq DNA polymerase (Invitrogen) and two reporter sequence-specific primers. The PCR products were fluorescently labeled by primer extension with 6-arboxyfluorescein (6-FAM) 5'-labeled reporter sequence-specific primer (2 min at 95 C, 20 s at 68 C and 10 min at 72 C) and these products were digested with 5U of HpaI (New England Biolabs) for 2h at 37 C. The fragments were purified using Qiaquick PCR columns (Qiagen), analyzed on an ABI 3130xL genetic analyzer (Applied Biosystems) with peak positions identified by using a set of X-rhodamine (ROX)-labeled MapMarker1000 molecular weight standards (BioVentures). The raw capillary electrophoresis data was processed using Attagraph software (Attagene).

| SMILES | outcome | AC50 |
| --- | --- | --- |
| O=P(O)(Oc1ccccc1)Oc1ccccc1 | inactive | – |
| CN(C)C(=O)C(c1ccccc1)c1ccccc1 | inactive | – |
| CC(C)C(=O)Cl | inactive | – |
| O=[N+]([O-])c1cc(C(F)(F)F)c(Cl)c([N+](=O)[O-])c1Cl | – | 5.08 µM (active) |
| O=C1C=CC(=O)C=C1 | inactive | – |
| CCOP(O)OCC | inactive | – |
| Nc1ccc(Cl)c(Cl)c1 | – | 134 µM (active) |
| CCC(C)(C)O | inactive | – |
| CN(C)CCC#N | inactive | – |
| [Cl][Sb]([Cl])[Cl] | inactive | – |
| CCCCCCCCCCCCCCCC[N+](C)(C)C | inactive | – |
| BrCBr | inactive | – |
| CC1OC(C)OC(C)O1 (stereo not given) | inactive | – |
| CCCOC(=O)c1ccccc1C(=O)OCCC | inactive | – |
| C=CCO | inactive | – |
| O=P1(NCCCl)OCCCN1CCCl (stereo not given) | inactive | – |
| COc1cc(OC)nc(Oc2cccc(Oc3nc(OC)cc(OC)n3)c2C(=O)O)n1 | inactive | – |
| COC(=O)c1ccccc1S(=O)(=O)NC(=O)Nc1nc(C)cc(C)n1 | inactive | – |
| O=C=Nc1ccccc1 | inactive | – |
| O=C(NC(=O)c1c(F)cccc1F)Nc1ccc(Oc2ccc(C(F)(F)F)cc2Cl)cc1F | inactive | – |

| SMILES | outcome | AC50 |
| --- | --- | --- |
| c1cc(OCC2CO2)ccc1Cc1ccc(OCC2CO2)cc1 (stereo not given) | – | 48.3 µM (active) |
| CCOC(=O)C1OC1(C)c1ccccc1 (stereo not given) | inactive | – |
| Cc1cc(C)c(C2=C(OC(=O)CC(C)(C)C)C3(CCCC3)OC2=O)c(C)c1 | – | 28.5 µM (active) |
| SCc1ccco1 | inactive | – |
| Cc1ncc(C[n+]2csc(CCO)c2C)c(N)n1 | inactive | – |
| ClCC(Cl)Cl | inactive | – |
| N#CCNCC#N | inactive | – |
| C=CC(=O)OC | inactive | – |
| O=C(O)COc1ccccc1 | inactive | – |
| CCC(Br)(CC)C(=O)NC(N)=O | inactive | – |
| Oc1ccc(Cl)cc1 | inactive | – |
| C=CCc1ccc(OC(=O)Cc2ccccc2)c(OC)c1 | inactive | – |
| C=CC(=O)OCC(CC)CCCC (stereo not given) | – | 147 µM (active) |
| CCCCOC(=O)CCC(=O)OCCCC | inactive | – |
| Cl/C=C\CCl | inactive | – |
| Nc1ccc(-c2ccc(N)c(N)c2)cc1N | inactive | – |
| C=C(Cl)Cl | inactive | – |
| Nc1ccccc1C(=O)OCCc1ccccc1 | inactive | – |
| c1ccc2c(c1)CCCC2 | inactive | – |
| O=C(O)C(Br)Br | inactive | – |
